Test results as given in the supplement of paper PMC10849652.
About 8,800 targets were measured; listed, in parts, are those with a hit and a random draw of the rest. About 0.5% of all pairs of compound and target were hits.

How the values were obtained:
Test in all cases: log2 fold change, soluble protein after heating vs DMSO (PISA); higher = thermal stabilisation; K562 lysate, 10 uM; active = over 0.2 and 3.5 SD of the protein, either way, in both replicates (recomputed)
vemurafenib = compound: CCCS(=O)(=O)Nc1ccc(F)c(C(=O)c2c[nH]c3ncc(-c4ccc(Cl)cc4)cc23)c1F [vemurafenib]
Procedure, shortened: (§1)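 Values give the log-two fold change in thermal stability against solvent controls, from duplicates. Crude K562 extract at 1 mg/mL protein, made by dounce homogenisation in PBS pH 7.4 with 1 mM MgCl2, was treated with 10 μM compound for 30 min. After 3 min heating across 48°C-58°C, aliquots were pooled, adjusted to 0.5% NP-40 at 4°C and centrifuged at 21,000xg for 90 min. The supernatant was measured by TMTpro 16plex LC-MS/MS with channel sums equalised.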

[1] = compound: CCCS(=O)(=O)Nc1ccc(F)c(C(=O)c2c[nH]c3ncc(Cl)cc23)c1F
Procedure, shortened: as §1

barasertib = compound: CCN(CCCOc1ccc2c(Nc3cc(CC(=O)Nc4cccc(F)c4)[nH]n3)ncnc2c1)CCOP(=O)(O)O [barasertib]
Procedure, shortened: as §1

[2] = compound: CC[C@@H]1C(=O)N(C)c2cnc(Nc3ccc(C(=O)NC4CCN(C)CC4)cc3OC)nc2N1C1CCCC1
Procedure, shortened: as §1

volasertib = compound: CC[C@@H]1C(=O)N(C)c2cnc(Nc3ccc(C(=O)N[C@H]4CC[C@H](N5CCN(CC6CC6)CC5)CC4)cc3OC)nc2N1C(C)C [volasertib]
Procedure, shortened: as §1

[3] = compound: CCn1c(C(=O)N(C2CC2)C2CC2)cc2c3c(ncn3C)c(Nc3cc(C)n(C)n3)nc21
Procedure, shortened: as §1

[4] = compound: CCn1cc(-c2ccnc3[nH]c(-c4cccc(CN(C)C)c4)cc23)c(-c2ccc(NC(=O)N(C)C)cc2)n1
Procedure, shortened: as §1

[5] = compound: CN1CCC(CNc2ccc3ncc(-c4cccc(OC(F)(F)F)c4)n3n2)CC1
Procedure, shortened: as §1

saracatinib = compound: CN1CCN(CCOc2cc(OC3CCOCC3)c3c(Nc4c(Cl)ccc5c4OCO5)ncnc3c2)CC1 [saracatinib]
Procedure, shortened: as §1

sotrastaurin = compound: CN1CCN(c2nc(C3=C(c4c[nH]c5ccccc45)C(=O)NC3=O)c3ccccc3n2)CC1 [sotrastaurin]
Procedure, shortened: as §1

alvocidib = compound: CN1CC[C@H](c2c(O)cc(O)c3c(=O)cc(-c4ccccc4Cl)oc23)[C@H](O)C1 [alvocidib]
Procedure, shortened: as §1

Tubastatin A = compound: CN1CCc2c(c3ccccc3n2Cc2ccc(C(=O)NO)cc2)C1 [Tubastatin A]
Procedure, shortened: as §1

[6] = compound: CNC(=O)C1=CC=CC=C1NC2=NC(=NC=C2Cl)NC3=C(C=C(C=C3)N4CCOCC4)OC
Procedure, shortened: as §1

defactinib = compound: CNC(=O)c1ccc(Nc2ncc(C(F)(F)F)c(NCc3nccnc3N(C)S(C)(=O)=O)n2)cc1 [defactinib]
Procedure, shortened: as §1

[7] = compound: CNc1nc(-c2ccc3c(N)n[nH]c3c2)cc(N2C[C@@H](C(=O)NC3CCCCC3)CC[C@H]2C)n1
Procedure, shortened: as §1

encorafenib = compound: COC(=O)N[C@@H](C)CNc1nccc(-c2cn(C(C)C)nc2-c2cc(Cl)cc(NS(C)(=O)=O)c2F)n1 [encorafenib]
Procedure, shortened: as §1

[8] = compound: COC(=O)[C@H](CCSC)NC(=O)C1=C(C=C(C=C1)NC[C@H](CS)N)C2=CC=CC=C2
Procedure, shortened: as §1

alisertib = compound: COc1cc(Nc2ncc3c(n2)-c2ccc(Cl)cc2C(c2c(F)cccc2OC)=NC3)ccc1C(=O)O [alisertib]
Procedure, shortened: as §1

[9] = compound: COc1cc2nc(-c3cc(F)ccc3O)nc(N[C@@H]3CNC[C@H]3C(C)(C)O)c2cc1OC
Procedure, shortened: as §1

gefitinib = compound: COc1cc2ncnc(Nc3ccc(F)c(Cl)c3)c2cc1OCCCN1CCOCC1 [gefitinib]
Procedure, shortened: as §1

Measured: log2 fold change

FAM120B (UniProt Q96EK7)
UniProt Q96EK7, sequence (Q96EK7 whole entry, looked up): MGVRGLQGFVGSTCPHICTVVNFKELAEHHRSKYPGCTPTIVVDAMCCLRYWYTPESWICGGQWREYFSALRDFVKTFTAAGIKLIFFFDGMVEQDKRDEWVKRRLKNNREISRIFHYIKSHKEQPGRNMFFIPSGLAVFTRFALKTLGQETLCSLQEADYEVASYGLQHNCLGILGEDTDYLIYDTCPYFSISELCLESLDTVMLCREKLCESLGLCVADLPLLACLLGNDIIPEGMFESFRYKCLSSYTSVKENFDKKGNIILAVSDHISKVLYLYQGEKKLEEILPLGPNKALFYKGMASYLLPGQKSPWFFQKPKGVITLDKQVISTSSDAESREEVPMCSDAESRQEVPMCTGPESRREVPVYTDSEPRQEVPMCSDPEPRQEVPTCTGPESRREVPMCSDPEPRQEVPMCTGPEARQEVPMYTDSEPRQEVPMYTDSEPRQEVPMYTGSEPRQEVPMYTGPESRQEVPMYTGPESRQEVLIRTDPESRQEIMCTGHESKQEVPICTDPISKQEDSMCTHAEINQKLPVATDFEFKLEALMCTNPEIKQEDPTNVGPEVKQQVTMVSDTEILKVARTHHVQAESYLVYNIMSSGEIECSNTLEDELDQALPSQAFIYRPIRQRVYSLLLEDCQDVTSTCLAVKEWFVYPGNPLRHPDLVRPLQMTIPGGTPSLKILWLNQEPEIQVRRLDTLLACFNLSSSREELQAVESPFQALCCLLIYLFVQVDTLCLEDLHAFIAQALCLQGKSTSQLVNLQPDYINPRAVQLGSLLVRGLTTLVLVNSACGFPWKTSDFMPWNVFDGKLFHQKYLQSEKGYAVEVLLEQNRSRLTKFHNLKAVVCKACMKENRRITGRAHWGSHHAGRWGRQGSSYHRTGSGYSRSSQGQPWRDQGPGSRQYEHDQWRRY
inactive: vemurafenib 0.001 | [1] 0.045 | barasertib -0.009 | [2] 0.01 | volasertib -0.029 | [3] 0.033 | [4] -0.011 | [5] -0.085 | saracatinib 0.005 | sotrastaurin 0.008 | alvocidib -0.005 | Tubastatin A -0.063 | [6] 0.016 | defactinib 0.073 | [7] -0.02 | encorafenib 0.029 | [8] 0.034 | alisertib -0.007 | [9] -0.001 | gefitinib 0.021

EIF2AK1 (UniProt Q9BQI3)
UniProt Q9BQI3, sequence (Q9BQI3 whole entry, looked up): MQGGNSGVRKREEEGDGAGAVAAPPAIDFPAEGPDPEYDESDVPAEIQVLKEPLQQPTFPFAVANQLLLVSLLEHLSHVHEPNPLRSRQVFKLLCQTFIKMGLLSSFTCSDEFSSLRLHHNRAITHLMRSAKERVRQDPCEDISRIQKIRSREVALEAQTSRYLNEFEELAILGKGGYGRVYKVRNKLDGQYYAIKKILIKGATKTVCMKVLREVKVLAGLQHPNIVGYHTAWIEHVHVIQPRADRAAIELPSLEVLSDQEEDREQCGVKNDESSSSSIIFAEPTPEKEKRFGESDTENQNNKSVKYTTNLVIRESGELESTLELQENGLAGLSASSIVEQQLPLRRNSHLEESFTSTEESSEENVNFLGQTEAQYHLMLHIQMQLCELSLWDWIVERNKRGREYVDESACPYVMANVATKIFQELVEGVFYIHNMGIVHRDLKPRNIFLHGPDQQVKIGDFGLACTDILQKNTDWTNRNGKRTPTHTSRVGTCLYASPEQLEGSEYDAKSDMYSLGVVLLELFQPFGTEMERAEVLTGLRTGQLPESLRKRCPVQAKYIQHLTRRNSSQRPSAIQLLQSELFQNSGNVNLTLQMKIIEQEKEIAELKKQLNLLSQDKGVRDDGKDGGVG
active: volasertib -0.287
inactive: vemurafenib -0.004 | [1] -0.05 | barasertib 0.019 | [2] -0.016 | [3] -0.002 | [4] -0.001 | [5] -0.037 | saracatinib -0.019 | sotrastaurin 0 | alvocidib 0.044 | Tubastatin A -0.044 | [6] 0.068 | defactinib -0.021 | [7] -0.028 | encorafenib -0.004 | [8] 0.041 | alisertib -0.004 | [9] 0.122 | gefitinib 0.101

ECI2 (UniProt O75521)
UniProt O75521, sequence (O75521 whole entry, looked up): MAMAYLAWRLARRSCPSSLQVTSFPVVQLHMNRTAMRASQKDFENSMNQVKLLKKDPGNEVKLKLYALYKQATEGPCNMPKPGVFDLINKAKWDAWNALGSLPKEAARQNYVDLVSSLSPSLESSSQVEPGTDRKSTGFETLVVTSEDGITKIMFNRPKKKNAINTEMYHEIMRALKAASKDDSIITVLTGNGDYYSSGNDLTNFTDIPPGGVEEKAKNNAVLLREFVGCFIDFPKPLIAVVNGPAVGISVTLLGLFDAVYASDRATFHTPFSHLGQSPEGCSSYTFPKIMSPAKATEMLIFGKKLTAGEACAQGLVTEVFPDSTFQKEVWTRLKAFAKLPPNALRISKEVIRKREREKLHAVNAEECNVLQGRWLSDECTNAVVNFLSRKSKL
inactive: vemurafenib 0.071 | [1] 0.013 | barasertib 0.007 | [2] 0.059 | volasertib -0.013 | [3] 0.004 | [4] -0.021 | [5] -0.017 | saracatinib -0.003 | sotrastaurin -0.045 | alvocidib -0.033 | Tubastatin A 0.054 | [6] -0.054 | defactinib -0.038 | [7] 0.03 | encorafenib -0.006 | [8] -0.067 | alisertib 0.004 | [9] -0.008 | gefitinib 0.011

DYRK1A (UniProt Q13627)
inactive: vemurafenib -0.06 | [1] -0.009 | barasertib 0.025 | [2] -0.047 | volasertib -0.016 | [3] 0.038 | [4] -0.004 | [5] 0.044 | saracatinib -0.017 | sotrastaurin -0.013 | alvocidib 0.106 | Tubastatin A -0.088 | [6] 0.113 | defactinib 0.016 | [7] -0.034 | encorafenib 0.024 | [8] 0.002 | alisertib -0.008 | [9] 0.017 | gefitinib 0.007

FARSA (UniProt Q9Y285)
inactive: vemurafenib -0.002 | [1] -0.01 | barasertib -0.012 | [2] 0.091 | volasertib -0.035 | [3] -0.068 | [4] -0.018 | [5] 0.054 | saracatinib 0.03 | alvocidib -0.003 | Tubastatin A -0.105 | [6] 0.007 | defactinib 0.045 | [7] 0.019 | encorafenib -0.02 | [8] 0.098 | alisertib 0.01 | [9] 0.017 | gefitinib -0.014
active: sotrastaurin 0.583

GGT7 (UniProt Q9UJ14)
inactive: vemurafenib 0.003 | [1] 0.029 | barasertib 0.007 | [2] 0.037 | volasertib -0.014 | [3] -0.014 | [4] -0.003 | [5] 0.027 | saracatinib 0.097 | sotrastaurin 0.032 | alvocidib -0.013 | Tubastatin A 0.076 | [6] 0.008 | defactinib 0.066 | [7] 0.079 | encorafenib 0.078 | [8] -0.065 | alisertib -0.015 | [9] 0.044 | gefitinib 0.055

GCLM (UniProt P48507)
UniProt P48507, sequence (P48507 whole entry, looked up): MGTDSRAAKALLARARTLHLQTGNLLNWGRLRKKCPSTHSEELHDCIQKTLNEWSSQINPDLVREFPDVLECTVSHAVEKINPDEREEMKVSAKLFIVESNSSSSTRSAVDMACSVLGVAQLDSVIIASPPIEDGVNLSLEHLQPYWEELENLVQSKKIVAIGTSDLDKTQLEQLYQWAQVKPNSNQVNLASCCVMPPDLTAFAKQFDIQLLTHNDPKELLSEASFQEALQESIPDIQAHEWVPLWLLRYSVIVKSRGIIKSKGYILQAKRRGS
inactive: vemurafenib 0.014 | [1] 0.025 | barasertib -0.007 | [2] 0 | volasertib -0.015 | [3] -0.013 | [4] -0.011 | [5] -0.012 | saracatinib 0.011 | sotrastaurin -0.022 | alvocidib 0.028 | Tubastatin A -0.049 | [6] 0.003 | defactinib 0.003 | [7] -0.038 | encorafenib -0.003 | [8] -0.004 | alisertib 0.05 | [9] 0.002 | gefitinib -0.023

GCDH (UniProt Q92947)
UniProt Q92947, sequence (Q92947 whole entry, looked up): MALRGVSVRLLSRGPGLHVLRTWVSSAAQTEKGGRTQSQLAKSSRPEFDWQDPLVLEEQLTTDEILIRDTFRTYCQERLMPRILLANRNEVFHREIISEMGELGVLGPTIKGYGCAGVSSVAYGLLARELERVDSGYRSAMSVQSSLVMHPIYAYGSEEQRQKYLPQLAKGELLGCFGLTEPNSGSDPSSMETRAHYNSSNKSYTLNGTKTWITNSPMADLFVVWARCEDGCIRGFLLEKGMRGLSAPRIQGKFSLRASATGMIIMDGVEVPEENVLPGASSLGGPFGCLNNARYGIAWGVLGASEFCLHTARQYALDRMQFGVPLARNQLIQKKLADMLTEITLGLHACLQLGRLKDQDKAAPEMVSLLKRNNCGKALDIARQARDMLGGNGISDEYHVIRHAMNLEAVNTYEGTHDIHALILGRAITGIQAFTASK
inactive: vemurafenib 0.031 | [1] 0.025 | barasertib -0.054 | [2] 0.002 | volasertib 0.022 | [3] -0.003 | [4] -0.07 | [5] -0.077 | saracatinib -0.041 | sotrastaurin -0.041 | alvocidib 0.018 | Tubastatin A -0.069 | [6] -0.049 | defactinib 0.004 | [7] 0.057 | encorafenib -0.049 | [8] 0.159 | alisertib 0.049 | [9] 0.006 | gefitinib -0.004

FOXJ3 (UniProt Q9UPW0)
UniProt Q9UPW0, sequence (Q9UPW0 whole entry, looked up): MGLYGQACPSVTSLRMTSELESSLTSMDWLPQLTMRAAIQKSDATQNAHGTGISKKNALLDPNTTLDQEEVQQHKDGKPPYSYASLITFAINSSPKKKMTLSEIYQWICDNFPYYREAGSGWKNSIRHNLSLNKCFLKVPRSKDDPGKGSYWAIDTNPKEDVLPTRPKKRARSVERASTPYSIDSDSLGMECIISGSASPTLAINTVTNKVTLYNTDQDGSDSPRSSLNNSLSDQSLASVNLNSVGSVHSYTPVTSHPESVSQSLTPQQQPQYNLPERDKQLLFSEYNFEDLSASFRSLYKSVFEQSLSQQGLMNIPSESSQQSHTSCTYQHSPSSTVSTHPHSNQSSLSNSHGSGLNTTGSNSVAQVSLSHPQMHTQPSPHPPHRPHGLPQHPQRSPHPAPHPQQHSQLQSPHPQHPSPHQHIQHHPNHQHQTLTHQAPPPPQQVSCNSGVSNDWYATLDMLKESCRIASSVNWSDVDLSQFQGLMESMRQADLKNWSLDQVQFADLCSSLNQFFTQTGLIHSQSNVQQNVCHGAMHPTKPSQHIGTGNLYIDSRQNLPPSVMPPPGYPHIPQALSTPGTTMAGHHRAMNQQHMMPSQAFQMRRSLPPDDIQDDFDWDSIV
inactive: vemurafenib 0.111 | [1] 0.124 | barasertib 0.038 | [2] 0.054 | volasertib -0.096 | [3] 0.02 | [4] 0.032 | [5] -0.08 | saracatinib 0.023 | sotrastaurin 0.018 | alvocidib -0.009 | Tubastatin A -0.03 | [6] -0.031 | defactinib 0.014 | [7] 0.033 | encorafenib 0.055 | [8] -0.137 | alisertib -0.028 | [9] 0 | gefitinib 0.054

ENY2 (UniProt Q9NPA8)
UniProt Q9NPA8, sequence (Q9NPA8 whole entry, looked up): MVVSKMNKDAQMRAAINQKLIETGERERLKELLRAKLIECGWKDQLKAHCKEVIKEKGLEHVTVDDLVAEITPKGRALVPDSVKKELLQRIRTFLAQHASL
active: [4] 0.886 | [5] -0.406 | alvocidib 0.351
inactive: vemurafenib -0.057 | [1] 0.016 | barasertib 0.072 | [2] -0.036 | volasertib 0.033 | [3] 0.048 | saracatinib -0.003 | sotrastaurin -0.003 | Tubastatin A -0.024 | [6] 0.016 | defactinib 0.096 | [7] -0.084 | encorafenib 0.004 | [8] -0.003 | alisertib 0.024 | [9] -0.019 | gefitinib -0.016

FAU (UniProt E9PR30)
inactive: vemurafenib -0.009 | [1] -0.015 | barasertib -0.17 | [2] 0.005 | volasertib -0.002 | [3] 0.036 | [5] -0.076 | saracatinib -0.042 | sotrastaurin -0.012 | alvocidib 0.073 | Tubastatin A 0.02 | [6] -0.087 | defactinib 0.003 | [7] 0.013 | encorafenib -0.04 | [8] 0.013 | alisertib 0.035 | [9] -0.016 | gefitinib -0.044
active: [4] 0.33

EXOC1 (UniProt Q9NV70)
UniProt Q9NV70, sequence (Q9NV70 whole entry, looked up): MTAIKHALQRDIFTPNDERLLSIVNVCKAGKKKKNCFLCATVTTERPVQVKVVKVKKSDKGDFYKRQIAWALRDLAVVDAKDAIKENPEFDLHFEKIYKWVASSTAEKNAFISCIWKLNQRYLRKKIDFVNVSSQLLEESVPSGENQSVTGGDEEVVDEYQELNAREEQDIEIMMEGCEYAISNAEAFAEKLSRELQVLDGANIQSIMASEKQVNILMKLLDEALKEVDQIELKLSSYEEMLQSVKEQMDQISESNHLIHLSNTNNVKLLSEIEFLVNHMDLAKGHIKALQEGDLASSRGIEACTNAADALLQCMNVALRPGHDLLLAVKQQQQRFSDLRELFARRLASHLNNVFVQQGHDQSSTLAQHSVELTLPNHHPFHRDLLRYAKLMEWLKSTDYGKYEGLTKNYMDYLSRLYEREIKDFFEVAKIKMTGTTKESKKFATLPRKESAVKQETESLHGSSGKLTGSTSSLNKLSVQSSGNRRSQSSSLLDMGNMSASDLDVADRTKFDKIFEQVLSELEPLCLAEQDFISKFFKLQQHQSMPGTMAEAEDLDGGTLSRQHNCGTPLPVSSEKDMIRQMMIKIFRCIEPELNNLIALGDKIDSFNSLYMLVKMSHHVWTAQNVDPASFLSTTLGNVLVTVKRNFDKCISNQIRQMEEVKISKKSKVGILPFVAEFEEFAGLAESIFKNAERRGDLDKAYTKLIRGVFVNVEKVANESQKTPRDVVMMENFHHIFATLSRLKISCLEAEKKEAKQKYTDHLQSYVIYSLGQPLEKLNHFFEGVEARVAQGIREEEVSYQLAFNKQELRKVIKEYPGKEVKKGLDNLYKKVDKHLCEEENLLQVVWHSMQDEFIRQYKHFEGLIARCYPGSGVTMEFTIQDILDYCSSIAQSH
inactive: vemurafenib 0 | [1] 0.027 | barasertib 0.051 | [2] -0.106 | volasertib -0.03 | [3] 0.082 | [4] 0.053 | [5] -0.119 | saracatinib 0 | sotrastaurin 0.02 | alvocidib 0.01 | Tubastatin A -0.139 | [6] 0.006 | defactinib 0.022 | [7] -0.086 | encorafenib 0.014 | [8] 0.012 | alisertib 0.007 | [9] -0.015 | gefitinib 0.015

GGA2 (UniProt Q9UJY4)
inactive: vemurafenib -0.003 | [1] 0.011 | barasertib 0.073 | [2] -0.005 | volasertib -0.048 | [3] 0.032 | [4] -0.02 | [5] -0.088 | saracatinib 0.025 | sotrastaurin 0.041 | alvocidib 0.002 | Tubastatin A -0.085 | [6] 0.003 | defactinib -0.029 | [7] -0.018 | encorafenib 0.002 | [8] 0.01 | alisertib 0.038 | [9] 0.023 | gefitinib -0.025

FKBP1A (UniProt P62942)
inactive: vemurafenib -0.138 | [1] -0.028 | barasertib 0.092 | [2] 0.107 | volasertib 0.163 | [3] -0.036 | [5] 0.146 | saracatinib 0.052 | sotrastaurin -0.017 | alvocidib -0.296 | Tubastatin A 0.047 | [6] 0.06 | defactinib 0.144 | [7] 0.034 | encorafenib 0.005 | [8] -0.061 | alisertib 0.105 | [9] -0.076 | gefitinib -0.003
active: [4] -0.854

GAMT (UniProt Q14353)
inactive: vemurafenib 0.037 | [1] 0.045 | barasertib 0.112 | [2] 0.036 | volasertib 0.007 | [3] 0.011 | [4] 0.003 | [5] -0.029 | saracatinib -0.014 | sotrastaurin 0.018 | alvocidib 0.025 | Tubastatin A -0.059 | [6] 0.055 | defactinib 0.068 | [7] 0.038 | encorafenib -0.028 | [8] 0.039 | alisertib 0.018 | [9] -0.021 | gefitinib -0.035

ENGASE (UniProt Q8NFI3)
UniProt Q8NFI3, sequence (Q8NFI3 whole entry, looked up): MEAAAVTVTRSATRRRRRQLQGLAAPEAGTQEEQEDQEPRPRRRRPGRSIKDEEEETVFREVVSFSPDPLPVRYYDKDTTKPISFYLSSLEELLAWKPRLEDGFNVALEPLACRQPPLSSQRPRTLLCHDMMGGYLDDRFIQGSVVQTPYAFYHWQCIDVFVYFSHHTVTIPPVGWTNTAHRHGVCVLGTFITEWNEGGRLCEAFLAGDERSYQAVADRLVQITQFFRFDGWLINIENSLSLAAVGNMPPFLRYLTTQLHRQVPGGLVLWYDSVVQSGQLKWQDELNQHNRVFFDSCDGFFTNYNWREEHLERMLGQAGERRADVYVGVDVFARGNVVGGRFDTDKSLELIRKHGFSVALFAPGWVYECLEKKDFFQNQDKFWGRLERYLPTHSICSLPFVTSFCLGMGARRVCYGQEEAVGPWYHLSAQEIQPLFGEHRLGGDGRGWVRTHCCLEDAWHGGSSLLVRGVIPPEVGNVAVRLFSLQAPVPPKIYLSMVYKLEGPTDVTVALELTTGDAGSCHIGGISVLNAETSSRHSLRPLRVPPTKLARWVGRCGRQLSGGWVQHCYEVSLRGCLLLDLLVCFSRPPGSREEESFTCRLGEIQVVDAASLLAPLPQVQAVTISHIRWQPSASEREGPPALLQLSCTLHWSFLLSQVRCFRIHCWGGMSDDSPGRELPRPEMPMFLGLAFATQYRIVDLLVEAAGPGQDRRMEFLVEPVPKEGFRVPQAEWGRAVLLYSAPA
inactive: vemurafenib 0.034 | [1] 0.05 | barasertib 0.003 | [2] 0 | volasertib -0.035 | [3] -0.031 | [4] 0.028 | [5] 0.052 | saracatinib -0.019 | sotrastaurin -0.008 | alvocidib -0.144 | Tubastatin A -0.02 | [6] 0.043 | defactinib -0.011 | [7] 0.02 | encorafenib 0.018 | [8] -0.056 | alisertib 0.025 | [9] -0.015 | gefitinib 0.018
